Results on 28 compounds are retold here after PubChem BioAssay (Tox21).

Test [1] in a line: qHTS RealTime-Glo MT Cell Viability Assay in HepG2 cells - 40 hour (AID 1224870). Note: nearly all actives have a fitted effect of over 50% in size. Note: potency is the fitted concentration of half-maximal effect. The gist of the method:
(§1)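 HepG2 cells (600/well) mixed with RealTime-Glo MT reagent, settled 5 h at 37 C/5% CO2 before compound addition. Nonlytic NanoLuc luminescence from viable-cell prosubstrate reduction read repeatedly during 40 h treatment at 37 C.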
For orientation: Quantitative high-throughput screening tests each substance at several concentrations.

Test [2] can be described thus: A CellTox Green Cytotoxicity Assay to monitor cytotoxicity in HEK293 cells - 40 hour (AID 1224871). Note: nearly all actives have a fitted effect of over 45% in size. Note: potency is the fitted concentration of half-maximal effect. In outline:
(§2)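 Fluorescence from a DNA-binding dye excluded by viable cells was measured repeatedly in the same HEK293 wells (600 cells/well) during continuous compound exposure at 37 C. Each assay gives one read point: 0, 8, 16, 24, 32 or 40 h.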

A short description of test [3]: qHTS RealTime-Glo MT Cell Viability Assay in HEK293 cells - 16 hour (AID 1224872). Note: nearly all actives have a fitted effect of over 50% in size. Note: potency is the fitted concentration of half-maximal effect. The gist of the method:
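HEK293 cells seeded with NanoLuc/prosubstrate reagent, rested 5 h at 37 C, then dosed and kept at 37 C up to 40 h. Nonlytic real-time luminescence from viable cells read at 0, 8, 16, 24, 32 and 40 h.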

Test [4] can be described thus: A CellTox Green Cytotoxicity Assay to monitor cytotoxicity in HEK293 cells - 24 hour (AID 1224875). Note: series mostly up to about 77 µM; nearly all actives have a fitted effect of over 45% in size. The gist of the method: as §2
The nature of test [5]: A CellTox Green Cytotoxicity Assay to monitor cytotoxicity in HepG2 cells - 16 hour (AID 1224876). Note: nearly all actives have a fitted effect of over 45% in size. Note: potency is the fitted concentration of half-maximal effect. The gist of the method:
(§3)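 Real-time cytotoxicity: fluorescence of a cell-impermeant cyanine dye binding DNA of dead HepG2 cells, measured repeatedly (0–40 h) during compound exposure at 37 C. Cells seeded 600/well with reagent, dosed after 5 h.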

Test [6] is described as follows: qHTS RealTime-Glo MT Cell Viability Assay in HepG2 cells - 32 hour (AID 1224877). Note: nearly all actives have a fitted effect of over 55% in size. Note: potency is the fitted concentration of half-maximal effect. In outline:
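HepG2 cells (600/well) were dispensed with RealTime-Glo reagents, incubated 5 h at 37 °C, then treated with compounds in DMSO for up to 40 h. Nonlytic NanoLuc luminescence reflecting viable cells was read at each stated time point.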

Test [7] can be described thus: A CellTox Green Cytotoxicity Assay to monitor cytotoxicity in HepG2 cells - 24 hour (AID 1224878). Note: nearly all actives have a fitted effect of over 45% in size. Note: potency is the fitted concentration of half-maximal effect. The gist of the method:
as §3

The nature of test [8]: A CellTox Green Cytotoxicity Assay to monitor cytotoxicity in HepG2 cells - 40 hour (AID 1224879). Note: nearly all actives have a fitted effect of over 40% in size. Note: potency is the fitted concentration of half-maximal effect. In outline:
as §3

The nature of test [9]: qHTS RealTime-Glo MT Cell Viability Assay in HEK293 cells - 40 hour (AID 1224874). Note: nearly all actives have a fitted effect of over 50% in size. Particulars: RealTime-Glo luminescence; max response: stronger effect = lower value. The gist of the method: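 Luminescence, which tracks viable cell number through reduction of the prosubstrate to a NanoLuc substrate, was read over continuous 37 C culture. Cells (600/well) were premixed with reagent and rested 5 h before 23 nL of compound in DMSO was pinned.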

Test [10] in a line: qHTS RealTime-Glo MT Cell Viability Assay in HepG2 cells - 8 hour (AID 1224873). Note: nearly all actives have a fitted effect of over 55% in size. The gist of the method:
as §1

Values joined by “and” are separate entries in the source; they are usually repeats but may differ in a detail not shown here. Equal values may be shown once. Records with an inconclusive call do not appear. Some compounds were tested as several samples or in several runs, with calls that do not always agree. Active and inactive are the calls of the source. Calls come from the whole dose curve; as a rule, active = well fitted curve in the direction sought with a large enough effect in the repeat runs; inconclusive = weak or mixed curves; inactive = no such curve, though single readings can be large; an effect the other way counts as inactive or inconclusive.
% is set by controls: 0 for no effect and ±100 for the full control effect.

In the case of `COc1cc(CC(C)N)cc(OC)c1OC` (stereo not given), the Potency entry in test [1], in test [2], in [3], in test [4], in [5] and in test [6] was “inactive” each time. Also, the Potency entry in test [7] and in test [8] was “inactive” each time.

Turning to `CC(C)(C)NC[C@H](O)c1ccc(O)cc1Cl`, the Potency entry in test [1], in test [2], in test [3], in [4], in test [5] and in test [6] was “inactive” throughout. In addition, the Potency entry in test [8] was “inactive”. The max response in test [9] was 4.05% (inactive).

As to `C=CCC1(C(C)CC)C(=O)NC(=O)NC1=O` (stereo not given), the Potency entry in [1], in test [2], in test [3], in test [4], in test [5] and in test [6] was “inactive” in each case. In test [7], the Potency result was “inactive”.

Take `CCN(CC)C1CCCCC1`: the Potency entry in test [1], in test [2], in [3], in test [4], in [5] and in test [6] was “inactive” each time. In addition, the Potency entry in test [8] is “inactive”. Further, the outcome in test [10] was inactive.

As for `CCNP(=S)(OC)O/C(C)=C/C(=O)OC(C)C` (stereo not given), the Potency entry in test [1], in [2], in test [3], in [4], in [5] and in test [6] was “inactive” each time. In addition, the Potency result in test [7] and in test [8] was “inactive” in each case.

For the compound `O=C1C2CC=CCC2C(=O)N1SC(Cl)(Cl)Cl` (stereo not given), the Potency entry in [1] is “inactive and 19.2 µM (active)”; in [2], 6.81 µM (active); in [3] it was 3.83 µM (active); in test [5], “inactive and 42.9 µM (active)”; in test [6], “inactive and 21.5 µM (active)”; in [7], “inactive and 12.1 µM (active)”. Also, the Potency result in test [8] is “inactive and 10.8 µM (active)”.

`C1CN2CCC1CC2`: the Potency entry in test [1], in [2], in [4], in test [5], in test [6] and in [7] was “inactive” in each case. In addition, the Potency entry in test [8] was “inactive”. The call in test [10] was inactive. Besides, in test [9], the max response is 0.665% (inactive).

Consider `ClCCCCCCCl`, for which the Potency entry in [1], in [2], in [3], in test [4], in test [5] and in [6] was “inactive” each time. Further, the Potency entry in test [7] and in test [8] was “inactive” each time. Also, the max response in [9] is 5.82% (inactive).

For `N=C(N)[Se]`, the Potency entry in test [1], in [2], in test [3], in [4], in test [5] and in test [7] was “inactive” each time. Besides, in test [8], the Potency result is “inactive”. For the same compound, the max response in [9] is -7.73% (inactive).

With `COc1cccc([C@@]2(O)CCCC[C@@H]2CN(C)C)c1`, the Potency entry in test [1], in test [2], in test [3], in test [4], in [5] and in test [6] was “inactive” throughout. Moreover, the Potency entry in test [8] is “inactive”. Moreover, the max response in test [9] is 0.459% (inactive).

On to `CC(C)(C)C(=O)C(Cl)Cl`, for which the Potency entry in test [1], in [2], in test [3], in [4], in test [5] and in [6] was “inactive” each time. The Potency result in test [7] and in test [8] was “inactive” throughout. Besides, the max response in test [9] is -2.49% (inactive).

As to `Cn1c(CCCC(=O)O)nc2cc(N(CCCl)CCCl)ccc21`, the Potency result in test [1], in test [2], in [3], in test [4], in [5] and in test [6] was “inactive” throughout. Besides, the Potency result in [8] is “inactive”. For the same compound, in [10], the outcome was inactive.

Consider `N[C@@H](Cc1ccc(Oc2cc(I)c(O)c(I)c2)c(I)c1)C(=O)O`, for which the Potency entry in test [1], in [2], in [3], in [4], in test [5] and in test [6] was “inactive” throughout. Moreover, the max response in [9] was 5.88% (inactive).

On to `CCCN1CCC[C@@H]2Cc3[nH]ncc3C[C@H]21`, for which the Potency result in [1], in test [2], in test [3], in test [4], in test [5] and in test [6] was “inactive” each time. For the same compound, the Potency result in test [7] and in test [8] was “inactive” each time. The outcome in test [10] was inactive.

As to `CCC1(CC)C(=O)C=CNC1=O`, the Potency entry in [1], in test [2], in test [3], in test [4], in test [5] and in test [6] was “inactive” throughout. Further, the Potency result in test [8] is “inactive”. In test [10], the outcome was inactive.

In the case of `[O-][Br+2]([O-])O`, the Potency result in [1], in [2], in test [3], in [4], in test [5] and in test [7] was “inactive” throughout. In addition, the Potency entry in test [8] was “inactive”. Also, the compound was called inactive in test [10].

Regarding `C/C(=N\NC(=O)Nc1cc(F)cc(F)c1)c1ncccc1C(=O)O`, the Potency result in test [1], in [2], in test [3], in [4], in test [5] and in test [6] was “inactive” throughout. Also, the Potency entry in test [8] was “inactive”. The result in [10] was inactive.

Take `Cc1ccc(-c2nc3ccc(C)cn3c2CC(=O)N(C)C)cc1`: the Potency entry in test [1], in test [2], in [3], in [4], in test [5] and in test [6] was “inactive” each time. Also, the Potency result in test [7] and in test [8] was “inactive” each time.

For `O=C(Cl)C(Cl)(Cl)Cl`, the Potency entry in test [1], in test [2], in test [3], in test [4], in test [5] and in [7] was “inactive” each time. Further, the Potency result in test [8] is “inactive”. For the same compound, the max response in test [9] is 1.29% (inactive).

Turning to `Oc1ccc2c3c1O[C@H]1[C@@H](O)C=C[C@H]4[C@@H](C2)NCC[C@@]341`, the Potency result in test [1], in [2], in test [3], in [4], in [5] and in [6] was “inactive” in each case. In addition, the Potency result in test [7] and in test [8] was “inactive” throughout. In addition, in test [9], the max response was -1.32% (inactive).

Take `CC(C)(N)Cc1ccccc1Cl`: the Potency result in [1], in [2], in [3], in test [4], in [5] and in [6] was “inactive” each time. Besides, the Potency entry in test [7] and in test [8] was “inactive” throughout. Further, in [9], the max response was 1.76% (inactive).

For the compound `C=CC=O`, the Potency entry in [1], in [2], in test [3], in test [4], in [5] and in test [7] was “inactive” each time.

Regarding `CCN(CCO)CCO`, the Potency entry in test [1], in [2], in test [3], in test [4], in test [5] and in test [6] was “inactive” in each case. The Potency result in test [7] and in [8] was “inactive” throughout. In addition, the max response in test [9] is 4.13% (inactive).

In the case of `C[C@H](N)C(=O)c1ccccc1`, the Potency entry in test [1], in test [2], in [4], in test [5], in test [6] and in test [7] was “inactive” throughout. Besides, the call in test [10] was inactive. Moreover, the max response in test [9] was -10.2% (inactive).

`O=C(NC(O)C(Cl)(Cl)Cl)NC(O)C(Cl)(Cl)Cl` (stereo not given): the Potency result in test [1], in test [2], in test [3], in test [4], in [5] and in [6] was “inactive” each time. The Potency entry in [7] and in test [8] was “inactive” each time. The result in test [10] was inactive.

In the case of `CC(C)c1ccc(O)cc1`, the Potency entry in [1], in [2], in [3], in [4], in [5] and in [6] was “inactive” throughout. The Potency entry in [7] and in test [8] was “inactive” throughout. In addition, the max response in test [9] was 0.569% (inactive).

For the compound `CC(C)NCC(O)c1ccc([N+](=O)[O-])cc1` (stereo not given), the Potency result in test [1], in test [2], in [4], in test [5], in test [6] and in [7] was “inactive” each time. Moreover, the Potency entry in test [8] is “inactive”. In addition, the call in test [10] was inactive. In addition, in test [9], the max response is 6.95% (inactive).

On to `CN(C)C(=O)Oc1cc(OC(=O)N(C)C)cc(C(O)CNC(C)(C)C)c1` (stereo not given), for which the Potency result in test [1], in [2], in test [3], in test [4], in test [5] and in test [6] was “inactive” each time. Moreover, the Potency entry in [7] and in [8] was “inactive” each time. In test [9], the max response is -1.56% (inactive).
